Several values for one entry are separate records, joined by “and”; a condition that tells them apart may be missing. Equal values may be shown once. The campaign covered roughly 5,500 compounds. About 2,000 (36%) were called active. Roughly 18% stayed inconclusive and do not appear here. No stated cut-off is given here; in the data, active means normalized growth mostly below about 0.91 (no sharp cut-off); inconclusive means no clear call, values can overlap the other calls; inactive means mostly above about 0.92. This is one part of the list.
Test: chemical genetic growth profiling, strain panel (AID 1159580);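 further: tested at 20 µM; growth read once vehicle control cultures reached saturation at 30 °C; 1 = growth at the plate median or of vehicle wells; lower values mean less growth of the strain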
Details: S. cerevisiae deletion strains, growth OD

Measured: normalized growth

C[C@](N)(Cc1ccc(O)c(O)c1)C(=O)O
inactive: locus YAL013W, strain DEP1, hits give low values 0.962 | locus YAL021C, strain ccr4, hits give low values 0.999 | locus YAL026C, strain drs2, hits give low values 0.968 | locus YAL030W, strain snc1, hits give low values 0.967 | locus YBL061C, strain skt5, hits give low values 0.971 | locus YBR009C, strain hhf1, hits give low values 0.964 | locus YBR021W, strain FUR4, hits give low values 1.03 | locus YBR023C, strain chs3, hits give low values 0.957 | locus YBR171W, strain sec66, hits give low values 0.951 | locus YBR229C, strain ROT2, hits give low values 0.951 | locus YBR231C, strain swc5, hits give low values 0.974 | locus YBR279W, strain paf1, hits give low values 0.96 | locus YCL011C, strain gbp2, hits give low values 0.912 | locus YCL016C, strain dcc1, hits give low values 0.92 | locus YCL029C, strain bik1, hits give low values 0.995 | locus YCL061C, strain MRC1, hits give low values 0.966 | locus YCL069W, strain vba3, hits give low values 0.982 | locus YCR088W, strain abp1, hits give low values 0.991 | locus YDL005C, strain med2, hits give low values 0.991 | locus YDL035C, strain GPR1, hits give low values 0.91 | locus YDL040C, strain nat1, hits give low values 0.989 | locus YDL074C, strain BRE1, hits give low values 1.01 | locus YDL101C, strain DUN1, hits give low values 0.987 | locus YDL134C, strain PPH21, hits give low values 0.974 | locus YDL185W, strain tfp1, hits give low values 0.988 | locus YDL192W, strain arf1, hits give low values 0.974 | locus YDR001C, strain nth1, hits give low values 0.971 | locus YDR069C, strain doa4, hits give low values 0.936 | locus YDR101C, strain arx1, hits give low values 1.01 | locus YDR137W, strain rgp1, hits give low values 0.945 | locus YDR150W, strain NUM1, hits give low values 0.943 | locus YDR159W, strain sac3, hits give low values 1 | locus YDR162C, strain NBP2, hits give low values 0.911 | locus YDR195W, strain ref2 0.984 | locus YDR297W, strain sur2, hits give low values 0.963 | locus YDR318W, strain mcm21, hits give low values 0.993 | locus YDR334W, strain swr1, hits give low values 0.92 | locus YDR335W, strain msn5, hits give low values 0.961 | locus YDR388W, hits give low values 1.01 | locus YDR392W, strain spt3, hits give low values 0.886 | locus YDR502C, strain sam2, hits give low values 1 | locus YEL003W, strain gim4, hits give low values 0.992 | locus YEL037C, strain rad23, hits give low values 0.977 | locus YEL061C, strain CIN8 (second series), hits give low values 0.977 | locus YEL061C, strain CIN8, hits give low values 0.978 | locus YER015W, strain faa2, hits give low values 0.965 | locus YER016W, strain bim1, hits give low values 0.987 | locus YER110C, hits give low values 0.971 | locus YER111C, strain swi4, hits give low values 0.995 | locus YER155C, strain BEM2 (second series), hits give low values 0.986 | locus YER155C, strain BEM2, hits give low values 1.02 | locus YER167W, strain BCK2, hits give low values 0.961 | locus YFR010W, strain ubp6, hits give low values 0.939 | locus YGL078C, strain dbp3, hits give low values 0.984 | locus YGL086W, strain mad1, hits give low values 0.958 | locus YGL167C, strain pmr1, hits give low values 0.954 | locus YGL173C, strain kem1, hits give low values 0.941 | locus YGL227W, strain vid30, hits give low values 0.979 | locus YGL240W, strain doc1, hits give low values 0.998 | locus YGL248W, strain PDE1, hits give low values 0.958 | locus YGL253W, strain hxk2, hits give low values 0.981 | locus YGR078C, strain PAC10, hits give low values 0.907 | locus YGR135W, strain pre9, hits give low values 0.973 | locus YGR229C, strain SMI1, hits give low values 0.917 | locus YGR252W, strain gcn5, hits give low values 0.908 | locus YHR013C, strain ard1, hits give low values 0.894 | locus YHR027C, strain rpn1, hits give low values 0.95 | locus YHR030C, strain SLT2, hits give low values 0.981 and 1.04 | locus YHR079C, strain IRE1 (second series), hits give low values 1 | locus YHR079C, strain IRE1, hits give low values 1.05 | locus YHR094C, strain hxt1, hits give low values 0.999 | locus YHR129C, strain ARP1, hits give low values 0.985 | locus YHR142W, strain chs7, hits give low values 0.913 | locus YHR200W, strain rpn10, hits give low values 0.981 | locus YIL066C, strain RNR3, hits give low values 0.882 | locus YIL073C, strain SPO22, hits give low values 0.793 | locus YIL125W, strain kgd1, hits give low values 0.99 | locus YIR030C, strain dcg1, hits give low values 0.987 | locus YJL092W, strain hpr5, hits give low values 0.966 | locus YJL095W, strain BCK1 (second series), hits give low values 0.965 | locus YJL095W, strain BCK1, hits give low values 1.02 | locus YJL115W, strain asf1, hits give low values 0.953 | locus YJL129C, strain trk1, hits give low values 0.973 | locus YJL134W, strain LCB3, hits give low values 0.976 | locus YJL154C, strain vps35, hits give low values 0.974 | locus YJL164C, strain tpk1, hits give low values 0.979 | locus YJL166W, strain qcr8, hits give low values 0.927 | locus YJL168C, strain set2, hits give low values 0.995 | locus YJL187C, strain SWE1 (second series), hits give low values 0.985 | locus YJL187C, strain SWE1, hits give low values 0.978 | locus YJR043C, strain POL32, hits give low values 0.967 | locus YJR066W, strain TOR1, hits give low values 0.99

— PubChem BioAssay AID1159580 (chemical genetic matrix, 2015)
